Test [1] can be described thus: kinase inhibitors against Plasmodium liver-stage infection, cell-based, known kinase inhibitor set, luminescence, hepatoma host viability (AID 624392).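 Also: infected cells incubated roughly two days before readout.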 Conditions: Plasmodium liver stage in hepatoma cells, luciferase luminescence, concentration not given here; liver cell % of control: measured here: host liver cell viability; parasite % of control: stronger effect = lower value.

A short description of test [2]: modulators of glucocorticoid suppression of NF-kB, cell-based, luciferase, IL-1B stimulus, dexamethasone (AID 624486).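 As to percent of negative control (+Dex): 100% = mean signal of vehicle control wells on the plate.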 Conditions: NF-kB luciferase reporter, IL-1B + dexamethasone, luminescence; percent of negative control (+Dex): actives lie on both sides, concentration not given here; z-score: measured here: IL-1B alone, no Dex.
Test [3] can be described thus: kinase inhibitors altering Pseudomonas killing of worms, whole organism (AID 651566).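 Also: tested at 14 µM; sign flipped so higher z means a lower ratio.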 Conditions: C. elegans killed by P. aeruginosa, survival ratio.
Test [4] can be described thus: activators of macrophage pro-inflammatory response, cell-based, murine, luminescence (AID 652131). Conditions: murine macrophage pro-inflammatory reporter, stronger effect = higher value.
The nature of test [5]: IRF3 reporter activation in THP-1 macrophages, cell-based, PMA-stimulated THP-1, luminescence (AID 1053176). Conditions: PMA-differentiated THP-1, IRF3 reporter luminescence; stronger effect = higher value.
A short description of test [6]: survival rescue of mitochondrial mutant cells in low glucose, primary screen, MELAS cybrids, Rieske KO mouse fibroblasts, CellTiter-Glo (AID 1508586;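 active = mean z-score across replicates of 1.96 or higher in either the MELAS or the Rieske mutant cell line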;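 also: z relative to plate mean and SD of compound and empty wells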). (ATP-based viability assays read luminescence as a measure of living cells.)
The nature of test [7]: stimulators of nuclear beta-catenin in C2C12, primary screen, imaging, WNT3A-conditioned medium, mouse C2C12, NPC library (AID 1117326; in the data active = nuclear beta-catenin stimulation mostly above about 4.2%, no sharp cut-off; inactive = mostly below about 10%). Conditions: stronger effect = higher value.
Test [8] can be described thus: stimulators of insulin release from INS-1E, primary screen, cell-based, 5 mM glucose, NPC library (AID 1117329;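 active = compound raises insulin release from rat beta cells at 5 mM glucose, no numeric limit stated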). Conditions: rat INS-1E insulin secretion, at 10 µM, stronger effect = higher value.
A short description of test [9]: growth inhibition of GSK3B-pretreated HCT116 cells – cell-based, CellTiter-Glo, 0.2 to 20 µM (AID 1117336;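 active = compounds lowering colon cancer cell viability after pretreatment blocking the GSK3B kinase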). The note with it: HCT116 viability after GSK3B inhibitor, at 20 µM, stronger effect = higher value.
The nature of test [10]: inhibition of endothelial tube formation, primary screen, imaging, VEGF stimulated, CD31 staining, tube area, NPC library (AID 1117340;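 active = compound that reduces growth-factor-driven endothelial tube area in a mixed cell culture, no cutoff stated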). Conditions: VEGF-stimulated ADSC/ECFC co-culture, at 10 µM, stronger effect = higher value.
A short description of test [11]: glucagon-like peptide 1 release enhancers, primary assay, NCI-H716 cell line, NPC library (AID 1117341;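 active = compound raises GLP1 secretion from the human gut endocrine cells, with no numeric limit stated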). The note with it: NCI-H716 cells, at 10 µM, stronger effect = higher value.
Test [12] in a line: HCT116 colon cancer cell growth inhibition, primary screen, CellTiter-Glo luminescence, NPC library (AID 1117342;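 active = compounds that lower survival of HCT116 colon cancer cells in the luminescence readout, no numeric limit stated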). Conditions: at 20 µM (top of the series).
Test [13] can be described thus: CellTiter-Glo luminescent readout of SW480 viability loss, NPC library primary (AID 1117343;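 active = compounds that lower viability of the colon cancer cells in the luminescence readout, with no numeric limit stated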). Conditions: CellTiter-Glo luminescence; at 20 µM (top of the series).
Test [14] is described as follows: decreased DLD-1 cellular survival, CellTiter-Glo luminescent readout, NPC compound collection, primary HTS (AID 1117346;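 active = compounds that lower survival of DLD-1 colon cancer cells in the luminescence readout, no cutoff given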). Conditions: DLD-1 viability, CellTiter-Glo luminescence; at 20 µM (top of the series).
The mark [15] stands for this setting: MELAS cybrid survival, CellTiter-Glo 48 h, stronger effect = higher value.
The mark [16] stands for this setting: Rieske KO mouse fibroblast survival, CellTiter-Glo 72 h.

Activity calls are given as the source filed them. Unless noted, no rule for the calls is given here.

Regarding `Fc1ccc(-c2ncn(C3CCNCC3)c2-c2ccnc(Oc3ccc(F)c(F)c3)n2)cc1`, the liver cell % of control in test [1] came to 83%. The parasite % of control in [1] was 166% (inactive). Also, the percent of negative control (+Dex) in [2] is 106% (inactive). The z-score in [2] was 1.34; in test [3], 0.595 (inactive); in [4], 0.167 (inactive); in test [6] (setting [15]) it was -0.134 (inactive); in [6] (setting [16]) it was -0.514. Moreover, in test [5], the fraction signal is 0.003 (inactive).

In the case of `CCOC(=O)N1CCC(n2c(=O)[nH]c3cc(Cl)ccc32)CC1`, the nuclear beta-catenin stimulation in [7] (at 10 µM) is -2.8% (inactive); in test [7] (stimulation, at 2 µM) it was -0.2%. For the same compound, in [8], the insulin secretion stimulation is -5.2% (inactive). Moreover, in [9], the viability decrease is 15.6% (inactive). For the same compound, the tube area decrease in test [10] was 14.4% (inactive). In addition, the GLP1 secretion stimulation in [11] was -8.8% (inactive). Moreover, the inhibition of viability in [12] is 49.4% (inactive). Moreover, the viability decrease (inhibition) in test [13] is 19.8% (inactive); in test [14], 0.5% (inactive).

In test [1], `O=C1NC(=O)C(c2cccc([N+](=O)[O-])c2)=C1Nc1cc(Cl)c(O)c(Cl)c1` displayed a liver cell % of control of 108%. Further, in test [1], the parasite % of control was 92.3% (inactive). In addition, the percent of negative control (+Dex) in test [2] was 80.5% (inactive). The z-score in test [2] is -0.485; in [3] it was 0.045 (inactive); in [4], 0.634 (inactive); in test [6] (setting [15]) it was -0.803 (inactive); in test [6] (setting [16]), -0.48. For the same compound, in [5], the fraction signal is -0.003 (inactive).

For `C/C(=C(\CCO)SS/C(CCO)=C(\C)N(C=O)Cc1cnc(C)nc1N)N(C=O)Cc1cnc(C)nc1N`, the nuclear beta-catenin stimulation is 0.2% (inactive) in [7] (at 10 µM) and -0.9% in test [7] (stimulation, at 2 µM). For the same compound, in test [8], the insulin secretion stimulation was 0.9% (inactive). Further, in [9], the viability decrease is -14.3% (inactive). Besides, the tube area decrease in test [10] is -4.4% (inactive). The GLP1 secretion stimulation in test [11] is -0.7% (inactive). In test [12], the inhibition of viability is 0.6% (inactive). Also, the viability decrease (inhibition) was -11.8% (inactive) in test [13] and 7.4% (inactive) in [14].

In test [1], `COc1ccc2ncn(-c3cc(O[C@H](C)c4ccccc4Cl)c(C(N)=O)s3)c2c1` returned a liver cell % of control of 108%. Besides, in test [1], the parasite % of control is 124% (inactive). The percent of negative control (+Dex) in [2] is 77.5% (inactive). Further, the z-score is -2.52 in test [2]; 0.63 (inactive) in test [3]; -1.39 (inactive) in test [4]; -0.983 (inactive) in [6] (setting [15]); 0.0827 in test [6] (setting [16]). The fraction signal in test [5] was -0.0045 (inactive).

As to `CCC(C(=O)OCCN1CCOC(c2ccccc2)C1C)c1ccccc1` (centres undefined), the nuclear beta-catenin stimulation in test [7] (at 10 µM) is 1% (inactive); in [7] (stimulation, at 2 µM) it was 1.6%. Besides, in [8], the insulin secretion stimulation was 1.7% (inactive). In test [9], the viability decrease was -40.8% (inactive). For the same compound, the tube area decrease in test [10] was 3.7% (inactive). Besides, in test [11], the GLP1 secretion stimulation is 5.9% (inactive). Also, the inhibition of viability in [12] is 15.8% (inactive). Besides, the viability decrease (inhibition) in test [13] is -0.4% (inactive); in test [14], 22.2% (inactive).

As for `Fc1ccc(Oc2nccc(-c3c(-c4ccc(F)cc4)ncn3C3CCNCC3)n2)cc1`, in test [1], the liver cell % of control was determined as 104%. Moreover, the parasite % of control in test [1] was 122% (inactive). In addition, the percent of negative control (+Dex) in test [2] was 107% (inactive). Besides, the z-score is 1.11 in test [2]; -1.01 (inactive) in [3]; 7.24 (active) in test [4]; -0.283 (inactive) in test [6] (setting [15]); -0.391 in test [6] (setting [16]). Moreover, the fraction signal in [5] is 0 (inactive).

Consider `CCCC(CCC)(C(=O)OCC)C(=O)OCC`, for which the nuclear beta-catenin stimulation in test [7] (at 10 µM) is -1.3% (inactive); in test [7] (stimulation, at 2 µM), -2.9%. Moreover, the insulin secretion stimulation in test [8] is 2.1% (inactive). In addition, the viability decrease in test [9] was 11.4% (inactive). Besides, the tube area decrease in [10] was -3.8% (inactive). The GLP1 secretion stimulation in test [11] was 3.5% (inactive). The inhibition of viability in [12] was 12.2% (inactive). The viability decrease (inhibition) was 1.4% (inactive) in [13] and -4.9% (inactive) in [14].

As to `CC(=O)O[C@@H]1CC2C3CCc4cc(OC(=O)c5ccccc5)ccc4C3CCC2(C)[C@H]1OC(C)=O` (some centres undefined), the nuclear beta-catenin stimulation was 0.7% (inactive) in test [7] (at 10 µM) and 1.1% in [7] (stimulation, at 2 µM). In test [8], the insulin secretion stimulation is 0.5% (inactive). The viability decrease in test [9] is -39.7% (inactive). The tube area decrease in [10] is 27.8% (inactive). Besides, the GLP1 secretion stimulation in test [11] is 2.1% (inactive). In addition, the inhibition of viability in test [12] was 0.9% (inactive). The viability decrease (inhibition) in [13] is 47% (inactive); in test [14], -13.5% (inactive).

The compound `C[C@@H](Oc1cc(-n2cnc3ccc(OC4CCN(C)CC4)cc32)sc1C(N)=O)c1ccccc1Cl` came in with a liver cell % of control in [1] of 70.4%. In test [1], the parasite % of control was 183% (inactive). Also, in [2], the percent of negative control (+Dex) is 73% (inactive). The z-score in [2] was -2.66; in test [3] it was -0.3 (inactive); in test [4], -1.72 (inactive); in test [6] (setting [15]), -0.022 (inactive); in test [6] (setting [16]), -0.0227. Besides, the fraction signal in test [5] was -0.008 (inactive).

For `CC(C)(Cc1c[nH]c2ccccc12)NCC(O)COc1ccccc1C#N` (centres undefined), the nuclear beta-catenin stimulation in test [7] (at 10 µM) is 0.2% (inactive); in test [7] (stimulation, at 2 µM), 0%. Further, the insulin secretion stimulation in [8] was 44.5% (active). In addition, the viability decrease in [9] was 84.6% (active). Moreover, the tube area decrease in test [10] is 12.6% (inactive). Moreover, the GLP1 secretion stimulation in test [11] was 3.9% (inactive). Further, the inhibition of viability in test [12] was 87% (active). In addition, the viability decrease (inhibition) in test [13] was 109% (active); in test [14], 49.7% (inactive).

In [1], `Cc1ccc(NC(=O)c2ccnc(N3CCOCC3)c2)cc1-c1ccc(C(=O)NCC2CC2)cc1` gave a liver cell % of control of 100%. Further, the parasite % of control in [1] is 95.1% (inactive). Also, the percent of negative control (+Dex) in test [2] is 102% (inactive). Also, the z-score in test [2] is 1.12; in test [3], 0.01 (inactive); in test [4], -0.216 (inactive); in test [6] (setting [15]) it was -0.365 (inactive); in test [6] (setting [16]) it was -0.395. The fraction signal in test [5] was -0.0075 (inactive).

Consider `CN1CCN(CCC(=O)N2c3ccccc3Sc3ccc(C(F)(F)F)cc32)CC1`, for which the nuclear beta-catenin stimulation in test [7] (at 10 µM) was 2.3% (inactive); in test [7] (stimulation, at 2 µM) it was 2.1%. Moreover, the insulin secretion stimulation in [8] was 16.1% (inactive). Also, the viability decrease in test [9] is 72.7% (active). In test [10], the tube area decrease was 19.7% (inactive). In addition, the GLP1 secretion stimulation in [11] is 11.5% (inactive). Further, in test [12], the inhibition of viability was 60% (active). In addition, the viability decrease (inhibition) in test [13] is 117% (active); in test [14], 57.8% (active).

Turning to `N#Cc1c(NC(=O)c2cccc3ccccc23)sc2c1CCCN2C(=O)C1CC1`, the liver cell % of control in test [1] was found to be 190%. The parasite % of control in [1] is 15.9% (inactive). Also, the percent of negative control (+Dex) in test [2] was 106% (inactive). Besides, the z-score in [2] is -0.12; in [3], -0.17 (inactive); in test [4] it was -0.734 (inactive); in test [6] (setting [15]) it was -0.726 (inactive); in test [6] (setting [16]), -0.0978. For the same compound, in [5], the fraction signal was 0.002 (inactive).

In the case of `Cc1cccc(C)c1NC(=O)CN1CCCC1`, the nuclear beta-catenin stimulation in test [7] (at 10 µM) was -0.4% (inactive); in test [7] (stimulation, at 2 µM), 0.7%. Further, the insulin secretion stimulation in test [8] was 0.6% (inactive). Moreover, the viability decrease in [9] was 4.2% (inactive). For the same compound, the tube area decrease in [10] was -6.7% (inactive). Further, the GLP1 secretion stimulation in test [11] was 1.1% (inactive). Besides, the inhibition of viability in test [12] was 37.9% (inactive). The viability decrease (inhibition) in test [13] was 3.5% (inactive); in test [14] it was 2.4% (inactive).

On to `CC(=O)CC/C=C(\C)CC/C=C(\C)CC/C=C(\C)CCC=C(C)C`, for which the nuclear beta-catenin stimulation was 2.6% (inactive) in [7] (at 10 µM) and 1.2% in [7] (stimulation, at 2 µM). For the same compound, the insulin secretion stimulation in [8] is -2.1% (inactive). Moreover, the viability decrease in [9] is -2.15% (inactive). The tube area decrease in test [10] was 19.6% (inactive). Moreover, the GLP1 secretion stimulation in test [11] was -1.7% (inactive). The inhibition of viability in [12] was -35.4% (inactive). Besides, the figures for the viability decrease (inhibition) in [13] and in test [14] were 34.2% (active) and 0.15% (inactive), respectively.

Values taken from PubChem BioAssay.
